Source: PubChem BioAssay (NCI)
Where “and” joins values, the source holds several entries; their conditions need not be identical. Identical values can stand only once. This is part of a sample that, as a whole, favours compounds with a hit. Of some 83,000 tested, about 20% had one in any assay.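 Cells were grown in 96-well plates and exposed to the test compound at a single concentration for 48 hours; results are reported as percent growth, with values below 10 considered active.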 Calls of active or inactive are those of the source.

Columns and labels:
Test in all cases: NCI-60 one-dose screen, 48 h (100 = growth as untreated, 0 = no growth, -100 = all killed)
Conditions in all cases: 10 µM unless noted
HCT-15 colon = test system: HCT-15 colon
HT29 colon = test system: HT29 colon
SNB-75 CNS = test system: SNB-75 CNS
SNB-19 CNS = test system: SNB-19 CNS
U251 CNS = test system: U251 CNS
PC-3 prostate = test system: PC-3 prostate
SK-MEL-5 melanoma = test system: SK-MEL-5 melanoma
UACC-62 melanoma = test system: UACC-62 melanoma
LOX IMVI melanoma = test system: LOX IMVI melanoma
SK-MEL-28 melanoma = test system: SK-MEL-28 melanoma
SK-MEL-2 melanoma = test system: SK-MEL-2 melanoma
EKVX NSCLC = test system: EKVX NSCLC
SN12C renal = test system: SN12C renal
UO-31 renal = test system: UO-31 renal
TK-10 renal = test system: TK-10 renal
ACHN renal = test system: ACHN renal
CAKI-1 renal = test system: CAKI-1 renal
A498 renal = test system: A498 renal
CCRF-CEM leukemia = test system: CCRF-CEM leukemia
MOLT-4 leukemia = test system: MOLT-4 leukemia

| SMILES | growth (HCT-15 colon) | growth (HT29 colon) | growth (SNB-75 CNS) | growth (SNB-19 CNS) | growth (U251 CNS) | growth (PC-3 prostate) | growth (SK-MEL-5 melanoma) | growth (UACC-62 melanoma) | growth (LOX IMVI melanoma) | growth (SK-MEL-28 melanoma) | growth (SK-MEL-2 melanoma) | growth (EKVX NSCLC) | growth (SN12C renal) | growth (UO-31 renal) | growth (TK-10 renal) | growth (ACHN renal) | growth (CAKI-1 renal) | growth (A498 renal) | growth (CCRF-CEM leukemia) | growth (MOLT-4 leukemia) |
| --- | --- | --- | --- | --- | --- | --- | --- | --- | --- | --- | --- | --- | --- | --- | --- | --- | --- | --- | --- | --- |
| CNc1ccc2nc3ccc(=[N+](C)C)cc-3sc2c1 | 17.2% (inactive) and 9.61% (active) | 9.87% (active) and 38.1% (inactive) | -53.5% (active) | 1.89% (active) and -5.26% (active) | -48.5% (active) and -15.5% (active) | 1.57% (active) and 1.01% (active) | -97% (active) and -61.1% (active) | 4.52% (active) and -3.38% (active) | -57.5% (active) and -44.1% (active) | -31.3% (active) and 27.9% (inactive) | 4.78% (active) and 4.79% (active) | 40.9% (inactive) and 44.1% (inactive) | -22% (active) and -62.5% (active) | 26.7% (inactive) and 33.7% (inactive) | -3.64% (active) and 17.3% (inactive) | 14.6% (inactive) and -27.6% (active) | 11.2% (inactive) and 4.64% (active) | 57.8% (inactive) and 49.1% (inactive) | 9.67% (active) and 11.8% (inactive) | -8.79% (active) and 12.2% (inactive) |
| CC(C)(C)c1ccc(O)c(CNC2CCCCC2)c1 | 108% (inactive) and 84.5% (inactive) | 79.1% (inactive) and 95.2% (inactive) | 86% (inactive) and 82.8% (inactive) | 89.2% (inactive) and 90.9% (inactive) | 97.6% (inactive) and 88% (inactive) | 82.5% (inactive) and 83.8% (inactive) | 92.6% (inactive) and 79.2% (inactive) | 96.6% (inactive) and 79.7% (inactive) | 86.2% (inactive) and 97.6% (inactive) | 105% (inactive) and 98.3% (inactive) | 94.6% (inactive) | 108% (inactive) | 102% (inactive) and 91.4% (inactive) | 65.7% (inactive) and 78.9% (inactive) | 92.4% (inactive) | 116% (inactive) and 91.3% (inactive) | 111% (inactive) and 97.5% (inactive) | 110% (inactive) and 91.8% (inactive) | 91.8% (inactive) and 86.6% (inactive) | 98.1% (inactive) and 81.2% (inactive) |
| O=C(CCl)c1ccc2c(c1)Nc1ccccc1S2 | 85.1% (inactive) and 21.2% (inactive) | 101% (inactive) and 95.6% (inactive) | 88.6% (inactive) and 102% (inactive) | 99.7% (inactive) and 98% (inactive) | 98% (inactive) and 92% (inactive) | 92.8% (inactive) and 104% (inactive) | 94.1% (inactive) and 99.5% (inactive) | 87.5% (inactive) | 79.1% (inactive) and 48.2% (inactive) | 106% (inactive) and 115% (inactive) | 80.5% (inactive) and 72.5% (inactive) | 98.6% (inactive) | 104% (inactive) and 93.8% (inactive) | 97.7% (inactive) and 81% (inactive) | 95.5% (inactive) | 104% (inactive) and 92.4% (inactive) | 98.4% (inactive) | 84.1% (inactive) and 77.2% (inactive) | 53.7% (inactive) and 50.5% (inactive) | 46.3% (inactive) and 48.5% (inactive) |
| COC(=O)c1nc(N)nc(C(=O)OC)c1C(=O)c1ccc(OC)cc1 | 107% (inactive) and 42% (inactive) | 113% (inactive) and 68.2% (inactive) | 95.2% (inactive) and 76% (inactive) | 98.1% (inactive) and 69.9% (inactive) | 106% (inactive) and 49.6% (inactive) | 99% (inactive) and 46% (inactive) | 104% (inactive) and 57.4% (inactive) | 102% (inactive) and 35% (inactive) | 97.7% (inactive) and 52.8% (inactive) | 116% (inactive) and 69% (inactive) | 108% (inactive) and 77.3% (inactive) | 101% (inactive) and 59.3% (inactive) | 113% (inactive) and 78.5% (inactive) | 89.6% (inactive) and 66.3% (inactive) | 105% (inactive) and 92.8% (inactive) | 104% (inactive) and 52.9% (inactive) | 94.8% (inactive) and 73.6% (inactive) | 133% (inactive) and 141% (inactive) | 104% (inactive) and 39.7% (inactive) | 136% (inactive) and 12.8% (inactive) |
| CCOC(=O)C(C(=O)OCC)C(c1ccccc1)N1CCN(c2ccccc2)CC1 (stereo not given) | 108% (inactive) and 94.8% (inactive) | 107% (inactive) and 106% (inactive) | 94.7% (inactive) and 103% (inactive) | 99.4% (inactive) and 110% (inactive) | 105% (inactive) and 98% (inactive) | 110% (inactive) and 109% (inactive) | 105% (inactive) and 102% (inactive) | 98.7% (inactive) and 107% (inactive) | 103% (inactive) and 98.4% (inactive) | 109% (inactive) and 111% (inactive) | 105% (inactive) and 100% (inactive) | 107% (inactive) and 103% (inactive) | 98.2% (inactive) and 110% (inactive) | 73.8% (inactive) and 78.9% (inactive) | 98.1% (inactive) and 113% (inactive) | 105% (inactive) | 112% (inactive) and 98.1% (inactive) | 139% (inactive) and 107% (inactive) | 95.9% (inactive) | 103% (inactive) and 99.1% (inactive) |
| CCN(CC)CCCC(C)Nc1ccnc2cc(Oc3ccccc3)ccc12 (stereo not given) | 52.7% (inactive) and 54.5% (inactive) | 30.1% (inactive) | 62.9% (inactive) and 99.8% (inactive) | 83.5% (inactive) and 94.5% (inactive) | 56.5% (inactive) and 60.4% (inactive) | 61.9% (inactive) and 67.7% (inactive) | -87.1% (active) and 79.6% (inactive) | 60.9% (inactive) and 92.8% (inactive) | 22.2% (inactive) and 39.3% (inactive) | 1.01% (active) and 85.5% (inactive) | 115% (inactive) | 83.7% (inactive) and 74.9% (inactive) | 71.2% (inactive) and 74.4% (inactive) | 49.2% (inactive) and 50.6% (inactive) | 91.3% (inactive) | 73.6% (inactive) and 80.6% (inactive) | 68.8% (inactive) | 59.1% (inactive) and 55.4% (inactive) | 65.5% (inactive) and 56% (inactive) | 65.1% (inactive) and 80.7% (inactive) |
| CC12CCC(CC1)C(C)(C)O2 | 97.2% (inactive) | 95.1% (inactive) | 74% (inactive) | 103% (inactive) | 103% (inactive) | 99.7% (inactive) | 102% (inactive) | 103% (inactive) | 97.4% (inactive) | 114% (inactive) | 90.7% (inactive) | 97.6% (inactive) | 103% (inactive) | 87.4% (inactive) | 93.8% (inactive) | 104% (inactive) | 91.4% (inactive) | 92.7% (inactive) | 92.4% (inactive) | 103% (inactive) |
| COc1ccc2ccccc2c1/C=N/N1CCCCC1 | 99.4% (inactive) | 101% (inactive) | 87.6% (inactive) | 88.1% (inactive) | 97.8% (inactive) | 95.9% (inactive) | 98.3% (inactive) | 89.1% (inactive) | 93% (inactive) | 96.5% (inactive) | 102% (inactive) | 93.6% (inactive) | 96.9% (inactive) | 88.9% (inactive) | 105% (inactive) | 99% (inactive) | 85.7% (inactive) | 89% (inactive) | 96.7% (inactive) | 88.3% (inactive) |
